Here are results for five compounds from PubChem BioAssay (NCATS).

The target in experiment [1] is Lysosomal acid glucosylceramidase (Homo sapiens) (UniProt P04062). Kind of experiment: Glucocerebrosidase-p2 (AID 348; in the data active means potency below about 10 µM; further: potency means the concentration at half of the fitted maximal effect). As to conditions: purified GBA, blue fluorogenic substrate, 40 min. The essentials:
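Compounds titrated from 0.6 nM upwards against 0.2 nM enzyme in pH 5.9 citric acid/KH2PO4, taurocholate, tween-20; blue fluorogenic substrate 80 uM, 40 min room temperature, stopped and read Ex 365/Em 440 for AC50.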

Experiment [2] concerns the target Glucocorticoid receptor (Homo sapiens) (UniProt P04150). Description: GR-GFP Redistribution (AID 450;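 active means compounds whose dose series gives a full or clear partial fitted curve of increased nuclear translocation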; further: potency means the concentration at half of the fitted maximal effect). As to conditions: U2OS GR-GFP nuclear translocation, laser cytometry, 2 h.
Experiment [3] shares this target. Kind of experiment: GR-EFC Redistribution (AID 451; calls by dose curve; further: potency means the concentration at half of the fitted maximal effect). As to conditions: CHO-K1 GR-EFC translocation, beta-gal luminescence, 2 h. The essentials:
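CHO-K1 cells expressing nuclear EA and GR-ED fragments of b-gal; compounds titrated up to 46 uM final, 2 h at 37 C. GR nuclear translocation read as complemented b-gal luminescence after 1 h RT detection.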

Experiment [4] addresses Mitogen-activated protein kinase 10 (Mus musculus) (UniProt Q61831). Description: JNK3 AlphaScreen Assay (AID 530; active means well fitted curve in either direction with a large enough effect, not every such curve was filed as active;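 further: kinase came from lysate of stimulated human HepG2 cells; signal reports phosphorylation of biotinylated GST-cJun 1-79 at Ser73 with 10 µM ATP; on the % scale 0 is the no-effect control and ±100 the full control effect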). The following applies: JNK3 lysate, c-Jun phosphorylation; series mostly up to 57.1 µM. The essentials: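 Pre-activated (IL-1β/TNFα) JNK3 in HepG2 lysates phosphorylates biotin-GST-cJun(1-79), 10 uM ATP; anti-phospho-cJun(Ser73) AlphaScreen read at room temperature, pH 7.6 Tris buffer. Compounds pre-incubated 15 min as titrations.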
Background: Bead proximity is the source of the signal in Alpha formats.

For experiment [5], the target named is Cytochrome P450 2C9 (Homo sapiens) (UniProt P11712). Description: qHTS Assay for Inhibitors and Substrates of Cytochrome P450 2C9 (AID 883). Further: potency means the concentration at half of the fitted maximal effect; nearly all actives have a fitted effect of over 60% in size. As to conditions: recombinant CYP2C9, luciferin-H luminescence, 60 min; series mostly up to 57.1 µM. The essentials: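 Signal: luciferase luminescence reporting luciferin produced by CYP2C9. Conditions: 10nM enzyme, Luciferin-H 100uM at KM, 25mM KPO4, 37C, 60 min NADPH-driven reaction. Reference: 57uM sulphaphenazole as 100% inhibition.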
A general note: qHTS replaces the single test concentration by a dilution series.

Experiment [6] in a line: qHTS Assay for Identification of Small Molecule Agonists for Hypoxia Response Element Signaling Pathway (AID 914; active means well fitted activation curve with a large enough effect in the signal ratio, with a control signal flat, not every such curve was filed as active; the % refers to the signal ratio; further: potency means the concentration at half of the fitted maximal effect). The following applies: ME-180 HRE-bla reporter, beta-lactamase ratio, CoCl2, 17 h; activation: stronger effect = higher value. The essentials: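 A beta-lactamase reporter under hypoxia response element control in ME-180 cells served as the system. Compound titrations plus EC50 CoCl2 ran 17 h at 37 degrees Celsius; AC50 values were fitted from %Activity.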

Experiment [7] is described as follows: qHTS Assay for Lipid Storage Modulators (AID 1519; calls by dose curve). The following applies: Drosophila S3 cells, BODIPY lipid droplet/cell ratio, laser cytometry, cells loaded with oleic acid; for activity change, negative = inhibition: at 57.5 µM (top of the series). The essentials:
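Cells seeded at 5,000 per well were treated with compounds over a concentration series and loaded with oleic acid (400 uM, as added). Lipid droplet fluorescence (488 nm excitation, 500-530 nm channel) was read by laser-scanning cytometry and normalized to 20 uM Triacsin C.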

The target of experiment [8] is Dual specificity protein kinase CLK4 (Homo sapiens) (UniProt Q9HAZ1). Description: qHTS Assay for Inhibitors of CDC-like Kinase 4 (Kinase-Glo Assay) (AID 1770). Further: on the % scale 0 is the no-effect control and ±100 the full control effect; nearly all actives have a fitted effect of over 65% in size. The following applies: recombinant Clk4, Kinase-Glo ATP depletion luminescence; series mostly up to 66.7 µM. The essentials:
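Substrate mix (RS peptide 100 uM, ATP 1 uM) dispensed, compound pinned in, then Clk4 added to 25 nM final. Incubated 4.5 h at RT; Kinase-Glo reagent added, luminescence read after 5 min.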

Experiment [9] shares this target. Kind of experiment: qHTS Assay for Inhibitors of CDC-like Kinase 4 (ADP-Glo Assay) (AID 1771). Further: on the % scale 0 is the no-effect control and ±100 the full control effect; nearly all actives have a fitted effect of over 70% in size. The following applies: recombinant CLK4, ADP-Glo luminescence; series mostly up to 80 µM. The essentials: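 Luminescence from ADP-Glo reports ADP produced by 25 nM Clk4 acting on 100 uM RS repeat peptide with 1 uM ATP over 1 hr at room temperature; residual ATP is depleted before ADP is converted to ATP for detection.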

Experiment [10] shares this target. Kind of experiment: qHTS Assay for Inhibitors of CDC-like Kinase 4 (ADP-FP Assay) (AID 1795). Further: on the % scale 0 is the no-effect control and ±100 the full control effect; nearly all actives have a fitted effect of over 60% in size. As to conditions: Transcreener ADP fluorescence polarization; series mostly up to 50 µM. The essentials:
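Clk4 6.25 nM; RS peptide 100 uM; ATP 1 uM; 25 mM Tris pH 7.5, 10 mM MgCl2; 1 h reaction. ADP detected via antibody/orange tracer FP displacement; TG003 positive control.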

The target in experiment [11] is Ubiquitin carboxyl-terminal hydrolase 1 (Homo sapiens) (UniProt O94782). Description: Inhibitors of USP1/UAF1: Pilot qHTS (AID 504865).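 Further: rhodamine fluorescence freed from ubiquitin-rhodamine substrate followed over time; top concentration of the series differs between compounds; on the % scale 0 is the no-effect control and ±100 the full control effect; nearly all actives have a fitted effect of over 35% in size.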 The following applies: purified USP1/UAF1, Ub-rhodamine cleavage fluorescence; series mostly up to 54.9 µM. The essentials: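 In 50mM HEPES pH 7.8 containing 0.5mM EDTA, 1mM TCEP, 0.1 mg/ml BSA and 0.01% Tween-20, 1nM USP1/UAF1 is exposed to compound for 15 min, then Ub-Rho (150nM final) is added and fluorescence is read over time.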

Experiment [12] is described as follows: Counterscreen qHTS for small molecule stabilizers of the endoplasmic reticulum resident proteome: GLuc-NoTag assay (AID 1508627).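 Further: 0% = thapsigargin alone and -100% = DMSO vehicle control.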 The following applies: Gaussia luciferase NoTag secretion counterscreen, luminescence, thapsigargin 100 nM for final 4 h; series mostly up to 76.4 µM. The essentials:
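SH-SY5Y cells stably expressing constitutively secreted GLuc without SERCaMP tag, exposed to compound for 19 hr, then to 100 nM thapsigargin for 4 hr at 37C. Medium luciferase was read by coelenterazine luminescence without lysis.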

Experiment [13] can be described thus: Confirmatory qHTS for small molecule stabilizers of the endoplasmic reticulum resident proteome: Secreted ER Calcium Modulated Protein (SERCaMP) assay (AID 1508628). Further: nearly all actives have a fitted effect of over 40% in size. Further: potency means the concentration at half of the fitted maximal effect. As to conditions: SERCaMP secreted luciferase ER calcium/proteostasis reporter; series mostly up to 76.3 µM. The essentials: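 SH-SY5Y cells stably expressing GLuc-SERCaMP, treated 16 h with compound (primary 1.53, 7.67, 38.3 uM; confirmation 11 concentrations, up to 76.6 uM), then 100 nM thapsigargin for 4 h. Secreted Gaussia luciferase in medium read by coelenterazine luminescence.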

Experiment [14] can be described thus: AP1 Signaling Pathway (AID 357; active means well fitted curve in either direction with a large enough effect, not every such curve was filed as active; further: on the % scale 0 is the no-effect control and ±100 the full control effect). As to conditions: ME-180 AP-1-bla reporter, EGF-induced, beta-lactamase ratio, 5 h; at 7.69 µM (top of the series) unless noted. The essentials: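 Read-out was the 460nm/530nm emission ratio (excitation 405nm) after CCF4 loading for 2.5 hours at room temperature. Cells carried an AP-1-driven beta-lactamase reporter, were stimulated with EC50 EGF plus compound for 5 hours, and AC50 values came from titrations.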

Experiment [15] is described as follows: Stat Signaling Pathway (AID 446; active means well fitted curve in either direction with a large enough effect, not every such curve was filed as active;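 further: ME-180 cervical cancer cells given 40 pM IL-6 alongside compound; SIE-controlled beta-lactamase reporter measured as 460/530 nm FRET emission ratio; on the % scale 0 is the no-effect control and ±100 the full control effect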). As to conditions: ME-180 SIE beta-lactamase reporter, IL-6 stimulated, 5 h; at 7.69 µM (top of the series) unless noted. The essentials: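 Screening format detects activators and inhibitors alike: ME-180 SIE-bla cells stimulated at 40 pM IL-6 for 5 hrs with compound, then dual-emission beta-lactamase read at 405 nm excitation.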

Experiment [16] deals with Cytochrome P450 3A4 (Homo sapiens) (UniProt P08684). Kind of experiment: qHTS Assay for Inhibitors and Substrates of Cytochrome P450 3A4 (AID 884). Further: on the % scale 0 is the no-effect control and ±100 the full control effect; nearly all actives have a fitted effect of over 50% in size. The following applies: recombinant CYP3A4, Luciferin-PPXE luminescence; series mostly up to 57.1 µM. The essentials:
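20 nM human CYP3A4 with 25 uM Luciferin-PPXE (at KM) in 200 mM KPO4, preincubated 10 min with compound; NADPH regeneration started a 60 min RT reaction. Luciferin detected by luminescence, normalized to 57 uM ketoconazole as full inhibition.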

The nature of experiment [17]: Cell Viability qHTS for small molecule stabilizers of the endoplasmic reticulum resident proteome (AID 1508629).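 Further: human SH-SY5Y neuroblastoma cells carrying the GLuc-SERCaMP reporter; compound exposure about 46 h in total before the viability read; on the % scale 0 is the no-effect control and ±100 the full control effect.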 The following applies: cell viability counter-screen, 100 nM thapsigargin for final 4 h.
The target of experiment [18] is Cytochrome P450 1A2 (Homo sapiens) (UniProt P05177). Description: p450-cyp1a2 (AID 410; calls by dose curve; further: potency means the concentration at half of the fitted maximal effect). As to conditions: recombinant CYP1A2, luciferin-ME demethylation, luminescence; series mostly up to 57 µM. The essentials:
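Luminescent readout of luciferin formed from Luciferin-ME by human CYP1A2; data normalized against complete inhibition by 57 uM furafylline. Enzyme 20nM, substrate 100uM at Km, 100mM KPO4 buffer, 60 min reaction at room temperature.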

A short description of experiment [19]: NFAT Signaling Pathway (AID 444; active means well fitted curve in either direction with a large enough effect, not every such curve was filed as active). As to conditions: Jurkat NFAT-bla M1, carbachol, beta-lactamase ratio, 5 h; at 7.69 µM (top of the series) unless noted. The essentials: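 Jurkat cells with NFAT-driven β-lactamase reporter and co-expressed M1 receptor, stimulated with carbachol (final 1 uM, ~EC50), compound titration, 5 h at 37 °C. CCF4 loaded 1 h at RT; 460/530 nm ratio gave %activity and AC50.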

Experiment [20] concerns the target 3',5'-cyclic-AMP phosphodiesterase 4B (Homo sapiens) (UniProt Q07343). Description: qHTS Assay for Inhibitors of PDE-IV (AID 607; active means well fitted activation curve with a large enough effect in the main read-out, with a control signal flat, not every such curve was filed as active; further: % of control where 0% means no effect). The following applies: HEK293 ACTOne CNG channel cells, membrane potential fluorescence; series mostly up to 22.9 µM. The essentials: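 The readout is membrane depolarisation from a cAMP-sensing CNG channel, detected with a potential dye at ex 535/em 590. Cells were HEK293-derived (endogenous PDE-IV) at 1000 cells/well, titrated up to 22.9 uM final.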

Experiment [21] addresses Cytochrome P450 3A4 (Homo sapiens) (UniProt P08684). Kind of experiment: qHTS Assay for Activators of Cytochrome P450 3A4 (AID 885). Further: nearly all actives have a fitted effect of over 65% in size. As to conditions: recombinant CYP3A4, Luciferin-PPXE luminescence, 60 min; series mostly up to 57.1 µM. The essentials: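 Steps: enzyme/substrate mix dispensed; compound added, 10 min RT; NADPH regeneration solution added, 60 min RT; luciferin detection buffer stops reaction; 20 min later luminescence measured.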

Where [22] appears, read: measured here: cell count channel max response.
[23] abbreviates: measured here: lipid channel max response.

Inconclusive results are not listed. The source made the active and inactive calls. Unless noted, the call rests on the fitted dose curve; in most records, active means well fitted curve in the direction sought with a large enough effect; inconclusive means small, poorly fitted or top-dose-only effect, or another doubt; inactive means no such curve, though single readings can be large; an effect the other way counts as inactive or inconclusive.

Lysosomal acid glucosylceramidase (Homo sapiens), sequence (P04062 whole entry, looked up): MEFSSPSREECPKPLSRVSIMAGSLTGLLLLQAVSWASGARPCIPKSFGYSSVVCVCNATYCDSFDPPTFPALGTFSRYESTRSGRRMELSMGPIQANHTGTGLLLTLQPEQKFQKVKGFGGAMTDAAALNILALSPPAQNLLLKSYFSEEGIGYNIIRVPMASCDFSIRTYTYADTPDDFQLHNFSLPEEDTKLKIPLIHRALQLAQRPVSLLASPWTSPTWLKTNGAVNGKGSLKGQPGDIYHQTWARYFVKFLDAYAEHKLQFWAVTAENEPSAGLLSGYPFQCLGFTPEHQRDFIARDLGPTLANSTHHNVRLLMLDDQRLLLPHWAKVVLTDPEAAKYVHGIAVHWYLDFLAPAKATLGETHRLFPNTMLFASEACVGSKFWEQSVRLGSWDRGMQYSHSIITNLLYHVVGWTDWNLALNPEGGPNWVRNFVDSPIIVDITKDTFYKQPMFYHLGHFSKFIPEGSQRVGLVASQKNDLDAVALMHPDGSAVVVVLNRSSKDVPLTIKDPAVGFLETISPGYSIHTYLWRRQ
Glucocorticoid receptor (Homo sapiens), sequence (P04150 whole entry, looked up): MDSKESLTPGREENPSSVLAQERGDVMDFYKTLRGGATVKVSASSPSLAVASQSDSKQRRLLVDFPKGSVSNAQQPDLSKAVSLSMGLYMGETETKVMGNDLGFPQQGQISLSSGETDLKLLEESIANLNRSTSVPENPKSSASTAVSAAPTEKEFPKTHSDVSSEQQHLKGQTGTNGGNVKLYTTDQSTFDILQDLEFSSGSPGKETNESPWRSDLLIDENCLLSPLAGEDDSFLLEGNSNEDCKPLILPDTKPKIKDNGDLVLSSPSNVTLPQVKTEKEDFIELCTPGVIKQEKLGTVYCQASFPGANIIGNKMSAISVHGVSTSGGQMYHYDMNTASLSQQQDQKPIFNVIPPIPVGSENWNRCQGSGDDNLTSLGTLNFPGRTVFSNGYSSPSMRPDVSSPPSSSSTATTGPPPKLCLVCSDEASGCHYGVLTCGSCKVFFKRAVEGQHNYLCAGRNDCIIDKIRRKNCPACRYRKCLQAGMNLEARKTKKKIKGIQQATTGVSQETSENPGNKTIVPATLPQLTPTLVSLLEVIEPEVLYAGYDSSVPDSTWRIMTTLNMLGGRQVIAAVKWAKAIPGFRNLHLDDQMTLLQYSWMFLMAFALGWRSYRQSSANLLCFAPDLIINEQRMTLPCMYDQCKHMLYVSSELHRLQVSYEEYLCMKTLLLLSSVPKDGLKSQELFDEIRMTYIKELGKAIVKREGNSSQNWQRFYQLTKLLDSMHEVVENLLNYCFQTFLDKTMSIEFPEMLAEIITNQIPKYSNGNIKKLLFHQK
Dual specificity protein kinase CLK4 (Homo sapiens), sequence (Q9HAZ1 whole entry, looked up): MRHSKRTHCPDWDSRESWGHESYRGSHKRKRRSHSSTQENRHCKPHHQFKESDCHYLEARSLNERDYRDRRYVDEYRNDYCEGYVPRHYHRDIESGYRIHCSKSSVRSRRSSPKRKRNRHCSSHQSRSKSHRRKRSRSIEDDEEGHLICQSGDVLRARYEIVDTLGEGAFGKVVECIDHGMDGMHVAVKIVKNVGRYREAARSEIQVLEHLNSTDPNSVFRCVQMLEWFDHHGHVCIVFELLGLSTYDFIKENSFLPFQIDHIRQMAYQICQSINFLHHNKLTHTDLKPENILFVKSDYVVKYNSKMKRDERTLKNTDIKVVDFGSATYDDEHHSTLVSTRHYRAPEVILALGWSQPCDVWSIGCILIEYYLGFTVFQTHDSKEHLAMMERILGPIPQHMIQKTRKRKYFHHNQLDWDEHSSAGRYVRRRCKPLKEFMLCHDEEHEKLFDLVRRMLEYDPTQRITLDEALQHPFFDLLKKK
Cytochrome P450 3A4 (Homo sapiens), sequence (P08684 whole entry, looked up): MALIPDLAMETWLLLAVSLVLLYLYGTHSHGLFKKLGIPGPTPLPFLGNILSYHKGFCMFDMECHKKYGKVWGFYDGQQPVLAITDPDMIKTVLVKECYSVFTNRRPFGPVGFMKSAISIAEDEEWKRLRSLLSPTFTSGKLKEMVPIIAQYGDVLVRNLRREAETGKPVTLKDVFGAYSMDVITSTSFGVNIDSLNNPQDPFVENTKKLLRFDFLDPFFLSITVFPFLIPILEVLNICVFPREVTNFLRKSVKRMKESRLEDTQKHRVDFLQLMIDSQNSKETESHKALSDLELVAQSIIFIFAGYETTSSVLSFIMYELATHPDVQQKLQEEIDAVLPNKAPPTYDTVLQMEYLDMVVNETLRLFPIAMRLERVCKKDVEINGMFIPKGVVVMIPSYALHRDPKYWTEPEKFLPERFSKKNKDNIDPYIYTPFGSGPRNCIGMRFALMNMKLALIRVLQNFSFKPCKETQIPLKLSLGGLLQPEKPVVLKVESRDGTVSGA
Ubiquitin carboxyl-terminal hydrolase 1 (Homo sapiens), sequence (O94782 whole entry, looked up): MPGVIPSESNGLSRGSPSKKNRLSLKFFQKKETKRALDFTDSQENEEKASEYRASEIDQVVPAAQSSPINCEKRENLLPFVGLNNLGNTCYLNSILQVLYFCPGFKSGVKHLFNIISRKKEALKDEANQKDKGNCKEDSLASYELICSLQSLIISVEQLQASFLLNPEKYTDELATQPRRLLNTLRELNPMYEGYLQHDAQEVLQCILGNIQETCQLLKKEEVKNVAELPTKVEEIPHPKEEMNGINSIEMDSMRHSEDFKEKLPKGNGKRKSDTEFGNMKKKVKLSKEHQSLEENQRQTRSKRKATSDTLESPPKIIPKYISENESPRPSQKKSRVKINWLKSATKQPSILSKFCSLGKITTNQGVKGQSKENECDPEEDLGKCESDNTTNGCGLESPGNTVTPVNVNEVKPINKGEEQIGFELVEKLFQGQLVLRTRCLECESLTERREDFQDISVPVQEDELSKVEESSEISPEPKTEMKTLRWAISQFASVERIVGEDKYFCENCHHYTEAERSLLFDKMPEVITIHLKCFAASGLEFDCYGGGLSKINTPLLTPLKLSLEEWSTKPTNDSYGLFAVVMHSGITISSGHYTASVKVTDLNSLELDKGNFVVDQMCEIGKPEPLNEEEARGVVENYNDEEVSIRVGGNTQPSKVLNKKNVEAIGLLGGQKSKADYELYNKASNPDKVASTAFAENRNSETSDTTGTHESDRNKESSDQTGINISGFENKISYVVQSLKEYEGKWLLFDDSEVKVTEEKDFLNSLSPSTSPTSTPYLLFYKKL
Cytochrome P450 1A2 (Homo sapiens), sequence (P05177 whole entry, looked up): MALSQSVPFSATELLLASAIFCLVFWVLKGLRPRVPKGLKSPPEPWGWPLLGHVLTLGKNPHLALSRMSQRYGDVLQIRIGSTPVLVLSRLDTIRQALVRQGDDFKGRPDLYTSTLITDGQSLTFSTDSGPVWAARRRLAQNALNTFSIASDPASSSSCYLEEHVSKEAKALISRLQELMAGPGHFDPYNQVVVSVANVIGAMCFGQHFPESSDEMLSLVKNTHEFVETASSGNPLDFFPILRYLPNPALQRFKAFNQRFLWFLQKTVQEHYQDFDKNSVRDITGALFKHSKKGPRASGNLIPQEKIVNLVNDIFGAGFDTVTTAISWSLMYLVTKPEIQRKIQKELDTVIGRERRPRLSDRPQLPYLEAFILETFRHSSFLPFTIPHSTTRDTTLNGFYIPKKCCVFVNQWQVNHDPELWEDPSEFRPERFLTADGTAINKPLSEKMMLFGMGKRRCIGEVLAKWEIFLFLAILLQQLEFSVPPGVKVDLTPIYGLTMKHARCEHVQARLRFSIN
3',5'-cyclic-AMP phosphodiesterase 4B (Homo sapiens), sequence (Q07343 whole entry, looked up): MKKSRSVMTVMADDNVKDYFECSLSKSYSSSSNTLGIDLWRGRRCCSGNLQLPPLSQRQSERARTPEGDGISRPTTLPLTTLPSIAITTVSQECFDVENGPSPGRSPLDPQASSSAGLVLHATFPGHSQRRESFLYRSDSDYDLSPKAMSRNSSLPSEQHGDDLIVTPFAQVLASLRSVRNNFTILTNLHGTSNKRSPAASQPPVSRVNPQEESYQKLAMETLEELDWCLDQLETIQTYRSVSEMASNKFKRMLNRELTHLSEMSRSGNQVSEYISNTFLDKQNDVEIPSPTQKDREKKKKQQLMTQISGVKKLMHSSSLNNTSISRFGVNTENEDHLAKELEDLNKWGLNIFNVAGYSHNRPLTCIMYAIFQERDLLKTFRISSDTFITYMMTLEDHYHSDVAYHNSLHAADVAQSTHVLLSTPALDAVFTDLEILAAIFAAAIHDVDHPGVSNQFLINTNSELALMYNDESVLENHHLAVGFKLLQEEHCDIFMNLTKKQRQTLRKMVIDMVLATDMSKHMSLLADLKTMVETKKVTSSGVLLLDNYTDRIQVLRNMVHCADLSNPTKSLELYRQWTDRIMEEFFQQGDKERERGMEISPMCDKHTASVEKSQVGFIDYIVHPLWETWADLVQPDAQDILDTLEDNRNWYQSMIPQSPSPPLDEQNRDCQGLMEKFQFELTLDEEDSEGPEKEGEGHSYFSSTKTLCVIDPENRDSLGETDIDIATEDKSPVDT
Cytochrome P450 2C9 (Homo sapiens), sequence (P11712 whole entry, looked up): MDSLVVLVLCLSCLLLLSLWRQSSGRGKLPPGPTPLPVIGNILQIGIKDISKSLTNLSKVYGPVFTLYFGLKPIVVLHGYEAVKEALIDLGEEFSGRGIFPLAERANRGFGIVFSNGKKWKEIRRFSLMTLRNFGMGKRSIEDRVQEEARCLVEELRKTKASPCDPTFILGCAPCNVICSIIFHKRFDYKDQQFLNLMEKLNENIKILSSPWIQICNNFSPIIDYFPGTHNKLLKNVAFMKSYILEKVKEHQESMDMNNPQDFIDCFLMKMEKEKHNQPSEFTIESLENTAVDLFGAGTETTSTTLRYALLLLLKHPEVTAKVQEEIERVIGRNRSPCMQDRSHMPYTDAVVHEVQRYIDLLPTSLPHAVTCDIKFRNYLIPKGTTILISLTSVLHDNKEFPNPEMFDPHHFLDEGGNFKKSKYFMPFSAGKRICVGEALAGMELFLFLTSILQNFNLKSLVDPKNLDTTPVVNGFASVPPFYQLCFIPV

In the case of `CN1CCN(c2ncc3nc(-c4ccccc4)c(=O)n(CCc4ccccc4)c3n2)CC1`, the Potency in experiment [1] was > 11.4 µM (inactive); in experiment [2], > 9.22 µM (inactive); in [3], > 46 µM (inactive); in experiment [5], 3.16 µM (active); in [6] it was 3.16 µM (active); in [13], 39.8 µM (active). For the same compound, in [4], the result was inactive. The activity change, negative = inhibition in experiment [7] is -1.95% (inactive). Further, the values for the max response in experiment [7] (setting [22]) and in [7] (setting [23]) were -2.1% and -5.21%, respectively. Further, the Potency result in [8], in experiment [9], in experiment [10], in experiment [11] and in experiment [12] was “inactive” throughout.

For the compound `O=C(c1cc(C(F)(F)F)cc(C(F)(F)F)c1)N1CCC2(CC1)CCN(c1ccncc1)CC2`, the Potency is > 11.4 µM (inactive) in experiment [1] and > 46 µM (inactive) in experiment [3]. For the same compound, the activity change, negative = inhibition in experiment [14] was 24.2% (inactive); in experiment [7] it was 0.636% (inactive). In experiment [15], the activity, negative = inhibition was 16.4% (inactive). Moreover, the result in experiment [4] was inactive. The Potency result in experiment [16], in experiment [12] and in [13] was “inactive” each time. The max response in experiment [7] (setting [22]) was -1.35%; in [7] (setting [23]), 0.493%.

`CCCCCCCCCCCCc1ccccc1O`: the Potency result in [12] is “inactive”. In experiment [17], the max response was 11.8% (inactive).

`COc1ccc(-n2c(=O)c(-c3ccccc3)nc3cnc(N4CCN(C)CC4)nc32)cc1`: the activity change, negative = inhibition in [14] was 14.5% (inactive); in [19] it was 5.17% (inactive); in experiment [7], 0.696% (inactive). The Potency in [18] is 20 µM (active); in experiment [2] it was > 9.22 µM (inactive); in experiment [3] it was > 46 µM (inactive); in [13], 25.1 µM (active). Further, the activity, negative = inhibition in experiment [15] was 12.2% (inactive). Moreover, the compound was called inactive in experiment [4]. For the same compound, the Potency entry in experiment [20], in [16], in experiment [8], in experiment [9], in experiment [10] and in experiment [11] was “inactive” throughout. For the same compound, the Potency entry in experiment [12] was “inactive”. In addition, the max response in experiment [7] (setting [22]) was 22%; in [7] (setting [23]), 20%; in experiment [17], 12.9% (inactive).

Consider `O=c1cnc2cnc(N3CCNCC3)nc2n1Cc1cccs1`, for which the Potency is > 11.4 µM (inactive) in [1], > 9.22 µM (inactive) in experiment [2], > 46 µM (inactive) in experiment [3] and 31.6 µM (active) in experiment [13]. Besides, the activity change, negative = inhibition in experiment [14] was -4.82% (inactive). In [15], the activity, negative = inhibition is 0.322% (inactive). For the same compound, the compound was called inactive in experiment [4]. The Potency result in [21] and in experiment [12] was “inactive” throughout.
